# Rows were chosen to be rich in hits. Some 11% of all compounds tested hit in one or more screens of this group.
# PNC inhibitor = High Content Assay for Compounds that inhibit the Assembly of the Perinucleolar Compartment; PC3M PTB-GFP, PNC prevalence imaging, 16 h; hits give low values; activity change (PNC), negative = inhibition, % at 10 µM; 140,000 compounds, 3.1% hits; AID 2417, 2010;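 active = readout at or below -70, meaning at least 70% loss of cells showing the perinucleolar compartment, a nuclear body marking cancer cells; inconclusive = readout between -30 and a set limit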;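 also: plate controls were DMSO wells for no effect and camptothecin positive control wells for full effect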
#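 PC3M cells stably expressing PTB-GFP, 750–1000 cells/well, treated 16 h at 37 °C with compound (23 nl of library stock), in duplicate. After paraformaldehyde fixation and Hoechst stain, imaged at 20x; PNC prevalence scored by image analysis.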
# HTT aggregate = qHTS Multiplex Assay to Identify Dual Action Probes in a Cell Model of Huntington: Aggregate Formation (GFP) | PC12 HttQ103-GFP aggregates, Acumen cytometry, 40 h | 220,000 compounds, 1.1% hits | Potency, µM (highest dose often 46.1 µM), inactives show at the top dose activity change, negative = inhibition, actives largely listed as inhibitors; active = well fitted curve in the direction sought with a large enough effect; inconclusive = small, poorly fitted or top-dose-only effect, or another doubt; inactive = no such curve, though single readings can be large; an effect the other way counts as inactive or inconclusive; also: potency is read from the fitted curve at half-maximal effect; % is scaled to controls: 0 for no effect and ±100 for the full control effect; nearly all actives have a fitted effect of over 60% in size
#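 Ecdysone-promoter PC12 model expressing HTT exon 1 Q103 fused to GFP, induced by tebufenozide at 100 nM final. Compounds titrated; aggregates sized 1–25 µm scored on a 488 nm laser cytometer.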
# GoLoco inh red = qHTS Assay for Inhibitors of RGS12 GoLoco Motif Activity (Red Fluorophore); Guanine nucleotide-binding protein G(i) subunit alpha-1 (Homo sapiens), P63096; Gai1:RGS12 GoLoco peptide FP, rhodamine, 10 min; Potency, µM (highest dose often 61.6 µM), without a hit: top-dose activity, negative = inhibition, most hits filed as inhibitors; 230,000 compounds, 0.44% hits; AID 880, 2007; active = well fitted inhibition curve with a large enough effect, not every such curve was filed as active; inactive = no such curve, though single readings can be large or run the other way; also: potency is read from the fitted curve at half-maximal effect; % is scaled to controls: 0 for no effect and ±100 for the full control effect; nearly all actives have a fitted effect of over 30% in size
# HTT cytoprotect = qHTS Multiplex Assay to Identify Dual Action Probes in a Cell Model of Huntington: Cytoprotection (ATP); PC12 HTT-Q103 induced, cytoprotection, ATP luminescence, 40 h; Potency, µM (top dose mostly 56.4 µM), for the others: cytoprotection (ATP increase), usual class: activators; 230,000 compounds, 0.14% hits; AID 1471, 2008; active = well fitted curve in the direction sought with a large enough effect; inconclusive = small, poorly fitted or top-dose-only effect, or another doubt; inactive = no such curve, though single readings can be large; an effect the other way counts as inactive or inconclusive; also: potency is read from the fitted curve at half-maximal effect; % of control where 0% means no effect; nearly all actives have a fitted effect of over 45% in size
#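 PC12 cells with ecdysone-inducible HTT exon 1 Q103-GFP, induced with 100 nM tebufenozide and co-treated with library compounds in a dose series (1536-well, 1500 cells/well). Cytoprotection read as ATP content by ATPlite luminescence.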
# ALDH1A1 inh = qHTS Assay for Inhibitors of Aldehyde Dehydrogenase 1 (ALDH1A1); 220,000 compounds, 7.3% hits; AID 1030, 2008; Purified ALDH1A1, NADH fluorescence, propionaldehyde substrate; Potency, µM (doses to about 75.3 µM), inactives show at the highest dose activity, negative = inhibition, actives largely listed as inhibitors; Aldehyde dehydrogenase 1A1 (Homo sapiens), P00352;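 also: potency is read from the fitted curve at half-maximal effect; plate controls were no enzyme wells and a reference inhibitor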
# Target sequence (P00352 whole entry, looked up): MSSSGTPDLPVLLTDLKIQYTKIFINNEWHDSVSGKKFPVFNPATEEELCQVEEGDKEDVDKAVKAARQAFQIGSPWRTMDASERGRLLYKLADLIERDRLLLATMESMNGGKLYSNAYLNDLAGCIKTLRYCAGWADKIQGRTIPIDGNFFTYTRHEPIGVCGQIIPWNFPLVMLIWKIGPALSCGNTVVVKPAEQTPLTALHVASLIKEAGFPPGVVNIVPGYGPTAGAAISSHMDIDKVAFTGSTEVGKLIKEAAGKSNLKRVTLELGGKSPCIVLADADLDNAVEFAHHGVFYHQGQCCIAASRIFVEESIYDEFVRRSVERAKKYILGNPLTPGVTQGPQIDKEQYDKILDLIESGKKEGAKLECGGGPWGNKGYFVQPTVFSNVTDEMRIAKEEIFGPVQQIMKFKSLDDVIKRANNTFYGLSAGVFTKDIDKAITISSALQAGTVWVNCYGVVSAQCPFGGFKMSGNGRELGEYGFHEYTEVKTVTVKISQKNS
# HPGD block = qHTS Assay for Inhibitors of HPGD (15-Hydroxyprostaglandin Dehydrogenase). 15-hydroxyprostaglandin dehydrogenase [NAD(+)] (Homo sapiens), P15428. purified HPGD, NADH fluorescence kinetic, PGE2 substrate. Potency, µM, inactives show at the highest dose activity change, negative = inhibition, most hits filed as inhibitors. 150,000 compounds, 4.3% hits. AID 894, 2007; also: potency is read from the fitted curve at half-maximal effect; % is scaled to controls: 0 for no effect and ±100 for the full control effect
#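 20 nM HPGD preincubated 15 min at room temperature with compound in 50 mM Tris-HCl pH 8, 0.01% Tween 20. Started with 1 mM NAD+ and 30 uM prostaglandin E2; NADH fluorescence (360/450 nm) read 5 times over 30-s intervals, last minus first.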
# * hit, by the source's call; u = inconclusive; x = not tested or not shown; [ ] = another dose, or the depositor's remark. Unless noted, calls follow the shape of the dose curve; as a rule, active = well fitted inhibition curve with a large enough effect (not every such curve was filed as active); inconclusive = small, poorly fitted or top-dose-only effect, or another doubt; inactive = no such curve, though single readings can be large or run the other way.
SMILES,PNC inhibitor,HTT aggregate,GoLoco inh red,HTT cytoprotect,ALDH1A1 inh,HPGD block
COc1ccc(C(=O)CSc2nc3ccccc3n2CC(=O)c2ccccc2)cc1,u,-10%,-2%,-10%,25µM*,-5%
c1cncc(-c2nccc(-n3ccnc3)n2)c1,x,x,-4%,6%,17%,-7%
O=C(O)c1ccc(N2CCS(=O)(=O)CC2)cc1,x,8%,3%,x,-8%,x
CO[C@@H]1COC(=O)[C@H]2CCCN2C(=O)[C@@H](C)COC(=O)C/C=C\[C@H]1C,x,x,x,2%[10 µM],2%[13.5 µM],x
Cc1ccc(-n2ncc3c(NNC(=O)c4ccco4)ncnc32)c(C)c1,x,2%,-8%,-21%,6%,x
CCOC(=O)COc1c(Cl)cc(C2NC(=S)NC(c3ccccc3)=C2C(C)=O)cc1OC (centres undefined),101,-13%,7%,-16%[10 µM],u,-4%
O=C(c1c[nH]c(C(=O)C(Cl)(Cl)Cl)c1)c1ccccc1Br,x,5%,-3%,-12%[10 µM],1.8µM*,x
CC1CCN(CCCNC(=O)c2ccc3c(=O)n(Cc4ccc(Cl)cc4)c(=S)[nH]c3c2)CC1,x,u,5%,x,16µM*,x
Cc1cc(C)c(S(=O)(=O)N2CCCOC2CNC(=O)C(=O)NCc2cccs2)c(C)c1 (centres undefined),10,23%,9%,3%[10 µM],4%,-12%
CS(=O)(=O)N1CCC[C@@]2(CCN(c3ccccn3)C2)C1,x,x,4%,14%,u,u
O=[N+]([O-])c1cc2c(cc1/C=N\NS(=O)(=O)c1ccccc1)OCO2,-3,-13%,5%,4%[10 µM],1.6µM*,-27%
CC(=O)c1cc(NC(=O)c2ccccc2)c(=O)oc1C,x,u,-10%,-47%,20µM*,x
O=[N+]([O-])c1ccc(NCCNCCOc2nonc2-c2ccccc2)c([N+](=O)[O-])c1,x,17%,1%,x,u,x
COc1ccccc1N1C(=O)CC(N2CCc3ccccc32)C1=O (centres undefined),2,u,134%,0%,u,-13%
COc1ccc(NC(=O)CSc2ccccc2)c(OC)c1,-81*,14%,10%,-7%[1.9 µM],4%,-28%
O=C(NCC1CCCO1)C1CCC(=O)N1Cc1ccc(F)cc1 (centres undefined),-16,-1%,2%,-2%,5%,-8%
Cc1ccc(NC(=S)NNC(=O)c2ccc(N3CCOCC3)c([N+](=O)[O-])c2)cc1Cl,0,u,4%,19%[10 µM],7.9µM*,-11%
O=C(Nc1ccc(Nc2ccccc2)cc1)c1ccc(Br)o1,10,-16%,-3%,-6%,5%,28µM*
COc1ccc2c(c1)OC/C(=C\c1ccc(OC)c(O)c1)C2=O,x,x,3%,6.3µM*,5.6µM*,11µM*
O=C(Nc1ccc2c(c1)OCCO2)C1CCN(S(=O)(=O)c2ccccc2)CC1,x,-6%,12%,-40%,-5%,x
CN1CCN(Cc2nc3ccccc3c(=O)n2Cc2nc(-c3ccc([N+](=O)[O-])cc3)cs2)CC1,u,u,x,-43%[10 µM],13µM*,x
Cc1ccc(N/N=C/c2c(C)c(C#N)c(=O)n(C)c2O)cc1C,x,16%,210%,-13%,0.79µM*,x
CC(C)CSc1n[nH]c(=S)s1,x,12%,-12%,x,0.63µM*,x
CCOc1ccc(NS(=O)(=O)c2ccc(N)cc2)cc1,25,-15%,11%,3%,6%,-10%
COc1nc(NC(C)C)nc(N(C#N)CN2C(=O)c3ccccc3S2(=O)=O)n1,x,-24%[9.22 µM],-5%,2%[10 µM],x,x
COC(=O)[C@H](COC(C)(C)C)NC(=O)O[C@@H]1Cc2cc(Br)ccc2O[C@H]1c1cccc(OC)c1,x,x,4%,-27%,16%,-4%
COc1cc(C)c(Cc2cnc(N)nc2N)cc1OC,x,25%,11%,u,x,x
